These results are taken from PubChem BioAssay.

For assay [1], the system named is Wnt5a (protein binding on small-molecule microarray). In words: Wnt5a binders on small-molecule microarray, primary screen, biophysical, 635/667 nm fluorescence (AID 1142).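 Note: fluorescence read at 667 nm with signal to noise per printed feature.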 Particulars: 635 nm fluorescence, higher = more signal.
A short description of assay [2]: cell viability in Huh7 cells, primary screen, cytotoxicity control for HCV replication inhibitor project, CellTiter-Glo luminescence, basal, 48 h (AID 1143).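 Note: Huh7 hepatoma cells carrying a hepatitis C replication reporter with no stimulus; test concentration not given here.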 Particulars: Huh7 HCV replicon, higher = more signal, called active from +8 up or from −8 down. A general note: ATP-based viability assays read luminescence as a measure of living cells.
Assay [3] can be described thus: P. aeruginosa biofilm formation inhibitors, primary screen, PAO1 strain, BacTiter-Glo luminescence, LB-PBS (AID 1144). Particulars: 12 h, higher = more signal.
Assay [4] is described as follows: CREB reporter modulators without forskolin, primary screen, cell-based, PC12, CRE-LacZ reporter, unstimulated (AID 1145). Particulars: no forskolin, luminescence, 4.5 h, higher = more signal, called active from +8 up or from −8 down.
A short description of assay [5]: CREB reporter modulators under forskolin, primary screen, cell-based, PC12, CRE-LacZ reporter, forskolin-stimulated (AID 1146).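 Note: PC12 cells with 6xCRE LacZ reporter stimulated by forskolin 10 µM; beta-galactosidase reporter signal reflecting CREB driven transcription.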 Particulars: luminescence, 4.5 h, higher = more signal, called active from +8 up or from −8 down.
Assay [6] addresses Streptavidin (Streptomyces avidinii) (UniProt P22629). Put plainly: streptavidin binders on small-molecule microarray, primary screen, artefact control for SMM compound annotation, biophysical, 635/667 nm fluorescence (AID 1147).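 Note: signal reflects streptavidin binding to arrayed compounds as a control protein.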 Particulars: streptavidin binding, higher = more signal.
Assay [7] can be described thus: small-molecule binders of probe aInhba, primary screen, biochemical, small-molecule microarray, 635/667 nm fluorescence (AID 1148).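 Note: score merges 667nm spot fluorescence with signal-to-noise for antibody binding to printed compounds.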 Particulars: higher = more signal.
The target of assay [8] is Torsin-1A (Homo sapiens) (UniProt O14656). Put plainly: torsin A binders from cell lysate, primary screen, small-molecule microarray, wild-type, 635/667 nm (AID 1149). Particulars: COS7 hTOR1A-WT lysate, 635 nm fluorescence, higher = more signal.
Chain of Torsin-1A (Homo sapiens) (O14656 whole entry, looked up): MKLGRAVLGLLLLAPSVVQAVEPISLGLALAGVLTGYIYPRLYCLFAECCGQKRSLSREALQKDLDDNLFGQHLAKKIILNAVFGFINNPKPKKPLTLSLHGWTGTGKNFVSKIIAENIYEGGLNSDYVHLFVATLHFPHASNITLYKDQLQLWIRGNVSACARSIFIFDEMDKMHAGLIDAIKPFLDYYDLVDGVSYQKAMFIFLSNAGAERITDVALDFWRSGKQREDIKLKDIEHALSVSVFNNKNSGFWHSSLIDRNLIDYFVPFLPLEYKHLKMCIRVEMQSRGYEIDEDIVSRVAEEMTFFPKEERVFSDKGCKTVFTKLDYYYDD
For assay [9] the target is unchanged. In words: small-molecule binders of mutant TOR1A in lysate, primary screen, cell lysate, small-molecule microarray, COS7 lysate, 635/667 nm fluorescence (AID 1150).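 Note: score pools 667 nm emission and signal to noise measuring lysate protein binding.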 Particulars: COS7 hTOR1A mutant lysate, 635 nm fluorescence, higher = more signal.
Assay [10] concerns Sonic hedgehog protein (Shh). In words: small-molecule binders of Shh protein, primary screen, biochemical, small-molecule microarray, 635/667 nm fluorescence (AID 1151).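 Note: Shh protein binding to compounds spotted on small-molecule microarray slides; score combines spot fluorescence intensity with signal-to-noise across triplicate slides.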 Particulars: small-molecule microarray binding, 635 nm fluorescence; higher = more signal.
Assay [11] can be described thus: E. coli DRC41 culture turbidity changes, primary screen, E. coli filamentation inducer project, strain DRC41, OD650, 48 h (AID 1152).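 Note: E. coli MC1000 strain DRC41 lacking acrAB efflux pump and sulA.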 Particulars: E. coli DRC41 (acrAB sulA), higher = more signal, called active from +8 up or from −8 down.
Assay [12] in a line: small-molecule binders of probe aLefty1, primary screen, biochemical, small-molecule microarray, 635/667 nm fluorescence (AID 1153).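 Note: score merges spot fluorescence with signal-to-noise ratio from the scanned slide images.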 Particulars: higher = more signal.
Assay [13] can be described thus: PSAC antagonists in infected red cells, primary screen, cell-based, P. falciparum Indochina, OD700, 1 h (AID 1154). Particulars: P. falciparum Indochina infected RBC osmotic lysis, higher = more signal, called active from +8 up or from −8 down.
Assay [14] in a line: PSAC antagonists in infected red cells, primary screen, cell-based, P. falciparum Indochina, OD700, 2 h (AID 1155).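 Note: lysis reports solute entry through the parasite surface anion channel PSAC; channel blockers reduce lysis of infected cells.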 Particulars: P. falciparum Indochina infected erythrocytes, osmotic lysis OD700; higher = more signal, called active from +8 up or from −8 down.
The nature of assay [15]: osmotic lysis modulators in infected erythrocytes, primary screen, PSAC antagonist project, cell-based, P. falciparum Indochina, OD700, 3 h (AID 1156). Particulars: higher = more signal, called active from +8 up or from −8 down.
Assay [16] is described as follows: PSAC antagonists in infected red cells, primary screen, cell-based, P. falciparum Indochina, OD700, 18 h (AID 1157). Particulars: P. falciparum Indochina infected erythrocytes, osmotic lysis OD700, 18 h; higher = more signal, called active from +8 up or from −8 down.
Assay [17] can be described thus: modulators of S6 phosphorylation in cells, primary screen, cell-based, A549, cytoblot, luminescence, serum-stimulated (AID 1158).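 Note: serum-stimulated A549 lung adenocarcinoma cells; signal is phosphorylated S6 detected by cytoblot immunostaining with HRP secondary.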 Particulars: A549 phospho-S6 cytoblot, 5 h, higher = more signal.
Assay [18] deals with NADPH oxidase 2 (Homo sapiens) (UniProt P04839). In words: NOX2-dependent H2O2 signal modulators, primary screen, NOX inhibitor project, cell-based, HEK293-NOX2, PMA-stimulated, Amplex Red fluorescence (AID 1159). Note: test concentration not given here. Particulars: 45 min, higher = more signal, called active from +8 up or from −8 down.
Chain of NADPH oxidase 2 (Homo sapiens) (P04839 whole entry, looked up): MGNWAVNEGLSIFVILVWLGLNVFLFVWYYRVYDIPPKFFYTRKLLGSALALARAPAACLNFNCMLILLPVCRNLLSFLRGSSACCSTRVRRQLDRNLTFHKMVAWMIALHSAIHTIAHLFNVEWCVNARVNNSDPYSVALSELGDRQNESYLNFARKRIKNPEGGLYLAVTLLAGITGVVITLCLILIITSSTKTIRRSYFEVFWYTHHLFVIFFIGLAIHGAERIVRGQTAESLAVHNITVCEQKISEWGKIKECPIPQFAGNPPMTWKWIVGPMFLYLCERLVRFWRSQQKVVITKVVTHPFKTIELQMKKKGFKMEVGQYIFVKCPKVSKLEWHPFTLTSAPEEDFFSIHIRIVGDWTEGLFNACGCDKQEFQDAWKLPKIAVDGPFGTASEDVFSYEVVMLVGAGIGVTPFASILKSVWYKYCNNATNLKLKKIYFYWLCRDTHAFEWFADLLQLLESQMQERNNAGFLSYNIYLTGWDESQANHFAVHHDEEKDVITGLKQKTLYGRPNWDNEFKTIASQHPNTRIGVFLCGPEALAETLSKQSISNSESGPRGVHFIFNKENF
Assay [19] has as its target NADPH oxidase 4 (Homo sapiens) (UniProt Q9NPH5). Put plainly: NOX4-dependent H2O2 signal modulators, primary screen, NOX inhibitor project, cell-based, HEK293-NOX4, tetracycline-induced, Amplex Red fluorescence (AID 1160). Particulars: 45 min, higher = more signal, called active from +8 up or from −8 down.
Assay [20] addresses NADPH oxidase 5 (Homo sapiens) (UniProt Q96PH1). In words: NOX5-dependent H2O2 signal modulators, primary screen, NOX inhibitor project, cell-based, HEK293-NOX5, Amplex Red fluorescence (AID 1161). Particulars: HEK293-NOX5, ionomycin, 45 min, higher = more signal.

Calls of active or inactive are those of the source. Unless noted, the rule behind the calls is not given here.

Chain of NADPH oxidase 4 (Homo sapiens) (Q9NPH5 whole entry, looked up): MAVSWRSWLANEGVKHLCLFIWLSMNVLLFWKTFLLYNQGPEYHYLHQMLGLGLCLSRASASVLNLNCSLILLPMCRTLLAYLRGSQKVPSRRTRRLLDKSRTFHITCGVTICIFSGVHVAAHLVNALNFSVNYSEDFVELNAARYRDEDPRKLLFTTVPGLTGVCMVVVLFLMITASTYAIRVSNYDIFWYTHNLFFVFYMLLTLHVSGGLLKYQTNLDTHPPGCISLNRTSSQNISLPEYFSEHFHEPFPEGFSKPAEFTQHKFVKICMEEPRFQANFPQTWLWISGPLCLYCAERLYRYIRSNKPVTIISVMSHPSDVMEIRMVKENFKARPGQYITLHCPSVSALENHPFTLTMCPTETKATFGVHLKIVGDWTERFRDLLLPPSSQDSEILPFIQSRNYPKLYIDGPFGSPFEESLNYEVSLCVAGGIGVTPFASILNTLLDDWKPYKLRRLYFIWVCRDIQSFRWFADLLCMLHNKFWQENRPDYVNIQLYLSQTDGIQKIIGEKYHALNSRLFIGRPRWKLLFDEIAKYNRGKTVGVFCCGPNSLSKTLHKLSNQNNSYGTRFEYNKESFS
Chain of NADPH oxidase 5 (Homo sapiens) (Q96PH1 whole entry, looked up): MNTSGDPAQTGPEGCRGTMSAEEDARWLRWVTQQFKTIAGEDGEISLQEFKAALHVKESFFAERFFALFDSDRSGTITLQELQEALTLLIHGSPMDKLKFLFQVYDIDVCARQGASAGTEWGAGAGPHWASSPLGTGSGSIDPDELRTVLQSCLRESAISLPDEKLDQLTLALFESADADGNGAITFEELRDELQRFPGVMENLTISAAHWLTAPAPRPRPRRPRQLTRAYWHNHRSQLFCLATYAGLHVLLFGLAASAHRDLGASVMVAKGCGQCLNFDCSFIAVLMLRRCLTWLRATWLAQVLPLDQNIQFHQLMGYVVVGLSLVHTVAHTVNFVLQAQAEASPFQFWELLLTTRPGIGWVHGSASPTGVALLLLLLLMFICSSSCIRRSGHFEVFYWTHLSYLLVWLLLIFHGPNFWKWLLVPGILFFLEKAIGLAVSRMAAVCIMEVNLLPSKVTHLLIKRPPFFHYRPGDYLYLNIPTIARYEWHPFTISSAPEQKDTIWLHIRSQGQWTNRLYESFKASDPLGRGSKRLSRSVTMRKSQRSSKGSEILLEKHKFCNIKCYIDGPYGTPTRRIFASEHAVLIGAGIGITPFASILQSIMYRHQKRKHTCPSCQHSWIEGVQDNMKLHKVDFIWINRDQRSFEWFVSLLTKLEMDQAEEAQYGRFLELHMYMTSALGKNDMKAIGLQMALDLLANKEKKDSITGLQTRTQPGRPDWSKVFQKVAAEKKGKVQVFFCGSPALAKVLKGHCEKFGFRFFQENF
Chain of Streptavidin (Streptomyces avidinii) (P22629 whole entry, looked up): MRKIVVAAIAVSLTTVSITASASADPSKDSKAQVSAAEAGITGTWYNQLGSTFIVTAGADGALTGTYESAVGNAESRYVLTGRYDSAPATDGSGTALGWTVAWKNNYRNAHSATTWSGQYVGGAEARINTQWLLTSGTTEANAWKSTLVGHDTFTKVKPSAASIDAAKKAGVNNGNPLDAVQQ

Take `COc1ccc([Si](C)(C)[C@H]2[C@H](CC(=O)N3CCC[C@H]3CO)O[C@@]3(C(=O)N(Cc4ccc(N5CCC5=O)cc4)c4ccccc43)[C@@H]2C)cc1`: the composite z-score in [1] is 0.699; in assay [6], 0.39; in assay [7], -0.0523; with Torsin-1A (Homo sapiens) [8], 1.1; with Torsin-1A (Homo sapiens) [9] it was 0.43; in assay [10], 1.77. In assay [12], this compound returned a composite z-score of 0.213. Further, the z-score is -5.51 (inactive) in assay [2]; 0.0292 (inactive) in assay [3]; 0.18 (inactive) in assay [4]; -0.404 (inactive) in assay [5]; -0.691 (inactive) in [11]; 10 (active) in [13]. Moreover, the z-score was 1.8 (inactive) in [14]; 0.171 (inactive) in assay [15]; 0.746 (inactive) in assay [16]; 0.783 in assay [17]; 1.93 (inactive) in [18]; 1.63 (inactive) in [19]. This compound also came in with a z-score in assay [20] of 4.56.
Consider `COc1cc(NN2C(C(O)c3ccc(I)cc3)C=CC3C(=O)N(c4ccccc4)C(=O)C32)cc(OC)c1OC` (stereo not given), for which the composite z-score in assay [1] was 0.378; in [6], 0.901; in [7], 0.233; with Torsin-1A (Homo sapiens) [8], 0.544; in the assay with Torsin-1A (Homo sapiens) [9] it was 0.743; in assay [10], 0.325. For the same compound, in [12], the composite z-score is 0.365. Also, the z-score in assay [2] was -3.44 (inactive); in assay [3], -1.28 (inactive); in assay [4], -0.136 (inactive); in assay [5] it was 0.0938 (inactive); in [11] it was -0.877 (inactive); in assay [13], 2.08 (inactive). For the same compound, the z-score is 0.477 (inactive) in [14]; 0.481 (inactive) in assay [15]; -0.497 (inactive) in assay [16]; 1.52 in [17]; -3.15 (inactive) in [18]; -4.09 (inactive) in [19]. The compound further showed a z-score in assay [20] of -6.01.
For the compound `C=C(COC)/C(=C/C[C@@H](OC(=O)c1ccncc1)c1ccccc1OCCO)c1cc(C(=O)OC)ccc1OC`, the composite z-score in assay [1] was -0.146; in [6], -0.409; in assay [7], -0.0762; with Torsin-1A (Homo sapiens) [8], 0.758; with Torsin-1A (Homo sapiens) [9] it was -0.103; in [10], 0.249. The same compound came in with a composite z-score in assay [12] of -0.0654. Also, the z-score in assay [2] was -1.88 (inactive); in assay [3], 0.454 (inactive); in assay [4], 14.7 (active); in [5], 3.84 (inactive); in assay [11], 0.132 (inactive); in assay [13], 23.5 (active). For the same compound, the z-score in assay [14] is 6 (inactive); in assay [15], 1.74 (inactive); in assay [16], 1.02 (inactive); in assay [17], 0.171; in assay [18], -0.97 (inactive); in assay [19] it was -1.4 (inactive). In assay [20], this compound had a z-score of -2.07.
In the case of `COC(=O)[C@@]1(Cc2ccc(F)cc2)[C@H]2c3cc(C(=O)N4CCCC4)n(CC4CC4)c3C[C@H]2CN1C(=O)c1ccccc1`, the composite z-score was found to be 0.0479 in assay [1]; 1.86 in assay [6]; 0.74 in [7]; 0.111 in the assay with Torsin-1A (Homo sapiens) [8]; 1.03 in the assay with Torsin-1A (Homo sapiens) [9]; 0.377 in assay [10]. In assay [12], the composite z-score came to 1.56. Also, the z-score was -2.61 (inactive) in [2]; 0.197 (inactive) in assay [3]; 0.972 (inactive) in [4]; -0.451 (inactive) in assay [5]; -1.37 (inactive) in [11]; 2.89 (inactive) in assay [13]. For the same compound, the z-score is 0.0582 (inactive) in assay [14]; 0.454 (inactive) in [15]; 0.666 (inactive) in assay [16]; 0.516 in [17]; 0.0286 (inactive) in assay [18]; -1.62 (inactive) in assay [19]. Further, in assay [20], the z-score is -0.81.
With `O=C(NCC(O)CO)[C@@]1(CCS(=O)(=O)c2ccccc2)COC(c2ccc(OCCCO)cc2)=N1` (stereo not given in full), the composite z-score was 0.556 in assay [1]; 0.985 in assay [6]; 0.228 in assay [7]; 1.13 with Torsin-1A (Homo sapiens) [8]; 1.91 in the assay with Torsin-1A (Homo sapiens) [9]; -0.504 in assay [10]. In assay [12], the composite z-score was found to be 0.467. The z-score in [2] was -1.2 (inactive); in assay [3], 0.063 (inactive); in assay [4], 0.33 (inactive); in assay [5] it was 0.0138 (inactive); in assay [11], 0.457 (inactive); in assay [13], 29.3 (active). The z-score in [14] was 22.3 (active); in assay [15], 1.7 (inactive); in [16] it was 2.91 (inactive); in assay [17], -0.245; in assay [18], 0.299 (inactive); in assay [19], 1.77 (inactive). The z-score in [20] is 1.51.
Regarding `C=CCC(OC(C)=O)[C@@H]1[C@@H](N(Cc2ccc(-c3ccccc3)cc2)C(=O)c2ccc(C)cc2)c2cc(OCCCO)ccc2N1C(=O)Cc1ccc2ccccc2c1` (stereo not given in full), the composite z-score in [1] was -0.0632; in [6] it was 0.129; in assay [7], -0.0986; with Torsin-1A (Homo sapiens) [8], 0.0508; with Torsin-1A (Homo sapiens) [9] it was -0.577; in assay [10], 1. For the same compound, the composite z-score in [12] is -0.0011. Also, the z-score is -0.889 (inactive) in assay [2]; -0.0727 (inactive) in assay [3]; 1.66 (inactive) in assay [4]; -0.515 (inactive) in assay [5]; 2.43 (inactive) in assay [11]; -0.0828 (inactive) in [13]. The z-score in [14] was -0.66 (inactive); in assay [15] it was -1.45 (inactive); in assay [16] it was -0.938 (inactive); in assay [17], 1.23; in [18], -1.68 (inactive); in assay [19], 0.934 (inactive). In assay [20], the z-score worked out at 1.62.
Turning to `CCCC=C(CCC)[C@@H](NC(=O)CCc1ccccc1)c1ccc(C(F)(F)F)cc1`, the composite z-score is -0.0114 in assay [1]; 1.07 in assay [6]; 0.0374 in assay [7]; 0.983 in the assay with Torsin-1A (Homo sapiens) [8]; 0.801 in the assay with Torsin-1A (Homo sapiens) [9]; -0.37 in assay [10]. Further, the composite z-score in assay [12] came to 0.73. The z-score in [2] is -2.08 (inactive); in [3] it was 0.715 (inactive); in assay [4], -0.568 (inactive); in assay [5] it was 0.318 (inactive); in assay [11], -1.56 (inactive); in assay [13], 1.71 (inactive). Also, the z-score was 0.542 (inactive) in assay [14]; 1.8 (inactive) in assay [15]; 1.01 (inactive) in assay [16]; 0.697 in assay [17]; -0.975 (inactive) in [18]; -1.6 (inactive) in assay [19]. In assay [20], this compound gave a z-score of 2.78.
For the compound `C=CCN1C(=O)[C@]2(O[C@H](CCO)[C@@H]([Si](C)(C)c3ccc(OC)cc3)[C@@H]2C)c2cc(N3C(=O)COc4ccccc43)ccc21`, the composite z-score was 0.01 in [1]; 0.435 in assay [6]; -0.0245 in assay [7]; -0.339 with Torsin-1A (Homo sapiens) [8]; 0.072 in the assay with Torsin-1A (Homo sapiens) [9]; 1.18 in assay [10]. The composite z-score in assay [12] is 0.142. Further, the z-score was -8.07 (active) in assay [2]; 0.518 (inactive) in [3]; 27.2 (active) in assay [4]; -3.5 (inactive) in assay [5]; 0.512 (inactive) in assay [11]; 6.04 (inactive) in assay [13]. The z-score is 2.56 (inactive) in assay [14]; -0.398 (inactive) in assay [15]; 0.742 (inactive) in [16]; 2.03 in [17]; 0.617 (inactive) in assay [18]; 0.0613 (inactive) in assay [19]. In assay [20], this compound yielded a z-score of -1.94.
